Here are results for two sequences from publication PMC7862700, “An all-to-all approach to the identification of sequence-specific readers for epigenetic DNA modifications on cytosine”.

Experiment in all cases: DAPPL (digital affinity profiling via proximity ligation, sequencing); 10 mM Tris-HCl pH 7.5, 50 mM NaCl, 1 mM DTT, 4% glycerol, room temperature, 30 min; GST-TFs on glutathione beads, 16-mer random dsDNA library, 0.1% formaldehyde crosslink after washing; high values mean tight binding
Settings in all cases: protein: recombinant; tags: N-terminal GST; dsDNA, one strand shown

The target in one assay is T1, GABPA (Homo sapiens, UniProt Q06546 1-454).
T1 sequence: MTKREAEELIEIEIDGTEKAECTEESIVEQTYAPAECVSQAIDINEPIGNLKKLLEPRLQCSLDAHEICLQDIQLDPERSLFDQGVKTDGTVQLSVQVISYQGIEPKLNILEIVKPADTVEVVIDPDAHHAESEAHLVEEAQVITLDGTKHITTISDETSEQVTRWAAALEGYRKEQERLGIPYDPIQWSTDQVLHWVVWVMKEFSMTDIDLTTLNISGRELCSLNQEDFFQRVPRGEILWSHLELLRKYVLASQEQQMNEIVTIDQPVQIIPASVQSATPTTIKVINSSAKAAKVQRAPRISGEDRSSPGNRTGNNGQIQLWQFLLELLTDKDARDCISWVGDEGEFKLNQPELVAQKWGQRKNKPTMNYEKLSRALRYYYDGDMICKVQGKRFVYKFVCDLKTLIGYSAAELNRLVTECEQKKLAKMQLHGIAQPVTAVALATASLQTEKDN
The method in brief:
(§1)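 Sequencing on an Illumina NextSeq500 followed washing, crosslinking with 0.1% formaldehyde, proximity ligation (BsaI/T4 ligase, 1 h, 37 °C) and PCR amplification of pools that had been incubated for 30 min at room temperature with 200 nmole of a random double-stranded 16-mer DNA library in Tris/NaCl/DTT/glycerol buffer. Each pool held DNA-barcoded human transcription factors, expressed in yeast as GST fusions and captured on glutathione beads, plus a tag-only sample. Binding signal is a hexamer's read frequency for a factor divided by its frequency in the tag-only sample.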

For a further assay, the target named is ETV5 (Homo sapiens, UniProt P41161 1-510). A digest of the protocol: as §1
Sequence of ETV5 (P41161 whole entry): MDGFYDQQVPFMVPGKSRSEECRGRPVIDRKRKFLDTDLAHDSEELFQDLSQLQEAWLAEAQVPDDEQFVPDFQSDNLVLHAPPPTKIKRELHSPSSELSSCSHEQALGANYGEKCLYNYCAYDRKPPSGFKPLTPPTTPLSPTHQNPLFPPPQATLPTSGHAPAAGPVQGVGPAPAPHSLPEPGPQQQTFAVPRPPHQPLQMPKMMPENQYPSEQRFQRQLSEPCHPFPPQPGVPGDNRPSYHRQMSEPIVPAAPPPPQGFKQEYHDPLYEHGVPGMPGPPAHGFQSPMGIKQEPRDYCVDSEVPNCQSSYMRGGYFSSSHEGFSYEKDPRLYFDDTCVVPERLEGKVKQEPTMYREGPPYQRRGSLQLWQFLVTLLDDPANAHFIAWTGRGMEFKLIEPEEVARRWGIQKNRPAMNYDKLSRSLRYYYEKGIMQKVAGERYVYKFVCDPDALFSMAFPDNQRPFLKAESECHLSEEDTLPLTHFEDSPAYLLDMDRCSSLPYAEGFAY
The next assay addresses T2, ELK4 (Homo sapiens, UniProt P28324-2 1-405).
T2 sequence: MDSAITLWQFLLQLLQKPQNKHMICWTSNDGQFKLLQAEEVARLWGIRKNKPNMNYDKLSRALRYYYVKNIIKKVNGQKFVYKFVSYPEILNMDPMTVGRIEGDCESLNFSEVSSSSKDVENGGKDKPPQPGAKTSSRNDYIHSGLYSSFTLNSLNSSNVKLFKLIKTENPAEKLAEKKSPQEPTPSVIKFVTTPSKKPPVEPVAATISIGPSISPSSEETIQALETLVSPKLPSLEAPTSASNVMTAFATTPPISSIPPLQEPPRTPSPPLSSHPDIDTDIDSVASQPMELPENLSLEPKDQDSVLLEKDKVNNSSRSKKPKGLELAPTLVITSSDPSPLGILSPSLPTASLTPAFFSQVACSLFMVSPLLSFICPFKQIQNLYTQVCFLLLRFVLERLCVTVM
The method in brief:
as §1

Another assay deals with T3, ETV7 (Homo sapiens, UniProt Q9Y603 1-341).
T3 sequence: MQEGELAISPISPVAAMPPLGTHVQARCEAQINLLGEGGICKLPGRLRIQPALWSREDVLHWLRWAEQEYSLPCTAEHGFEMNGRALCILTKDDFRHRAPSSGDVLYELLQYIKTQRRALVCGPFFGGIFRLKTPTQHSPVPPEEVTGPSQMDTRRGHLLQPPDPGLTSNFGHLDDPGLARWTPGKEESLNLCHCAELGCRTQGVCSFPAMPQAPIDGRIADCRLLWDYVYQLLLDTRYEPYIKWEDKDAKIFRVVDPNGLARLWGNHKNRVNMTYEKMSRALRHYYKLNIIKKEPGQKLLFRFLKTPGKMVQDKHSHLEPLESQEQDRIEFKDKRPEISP
A digest of the protocol: as §1

In a further assay the target is T4, ELK1 (Homo sapiens, UniProt P19419 1-428).
T4 sequence: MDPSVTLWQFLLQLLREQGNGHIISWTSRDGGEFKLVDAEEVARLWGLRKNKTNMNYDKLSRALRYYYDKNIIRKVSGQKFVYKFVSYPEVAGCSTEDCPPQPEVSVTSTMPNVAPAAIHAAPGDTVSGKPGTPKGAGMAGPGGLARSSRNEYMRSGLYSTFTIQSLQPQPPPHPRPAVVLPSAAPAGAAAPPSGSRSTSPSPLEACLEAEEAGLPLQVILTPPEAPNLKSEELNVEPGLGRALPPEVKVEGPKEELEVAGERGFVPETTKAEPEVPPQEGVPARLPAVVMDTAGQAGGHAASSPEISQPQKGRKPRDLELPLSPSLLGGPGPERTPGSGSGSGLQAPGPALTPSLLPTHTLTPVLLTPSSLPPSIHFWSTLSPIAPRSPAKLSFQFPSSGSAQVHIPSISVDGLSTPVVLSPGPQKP
The method in brief: as §1

The target of the next assay is T5, ERG (Homo sapiens, UniProt P11308 1-479).
T5 sequence: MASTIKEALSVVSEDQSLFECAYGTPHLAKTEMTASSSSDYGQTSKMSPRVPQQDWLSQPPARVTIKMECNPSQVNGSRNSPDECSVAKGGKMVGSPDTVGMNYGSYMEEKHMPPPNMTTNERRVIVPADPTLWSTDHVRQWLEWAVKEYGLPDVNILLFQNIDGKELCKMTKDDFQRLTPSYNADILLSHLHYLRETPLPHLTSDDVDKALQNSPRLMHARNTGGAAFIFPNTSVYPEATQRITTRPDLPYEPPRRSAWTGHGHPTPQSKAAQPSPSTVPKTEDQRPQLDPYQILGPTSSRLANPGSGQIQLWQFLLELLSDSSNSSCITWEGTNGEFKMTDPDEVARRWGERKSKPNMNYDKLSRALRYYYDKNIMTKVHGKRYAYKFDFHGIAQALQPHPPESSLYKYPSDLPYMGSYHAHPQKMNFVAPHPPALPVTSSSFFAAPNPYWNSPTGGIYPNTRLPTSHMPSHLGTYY
The method in brief: as §1

Another assay has as its target T6, EHF (Homo sapiens, UniProt Q9NZC4 1-300).
T6 sequence: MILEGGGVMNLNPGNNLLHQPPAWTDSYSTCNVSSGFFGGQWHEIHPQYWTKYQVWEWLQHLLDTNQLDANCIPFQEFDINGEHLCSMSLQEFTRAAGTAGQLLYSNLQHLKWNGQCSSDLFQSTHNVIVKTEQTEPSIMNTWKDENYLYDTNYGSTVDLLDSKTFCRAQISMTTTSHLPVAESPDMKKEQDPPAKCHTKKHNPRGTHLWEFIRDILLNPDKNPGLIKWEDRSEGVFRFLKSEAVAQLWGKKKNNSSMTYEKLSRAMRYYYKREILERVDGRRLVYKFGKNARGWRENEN
A digest of the protocol: as §1

The target in another assay is SPIB (Homo sapiens, UniProt Q01892 1-262). The method in brief: as §1
Sequence of SPIB (Q01892 whole entry): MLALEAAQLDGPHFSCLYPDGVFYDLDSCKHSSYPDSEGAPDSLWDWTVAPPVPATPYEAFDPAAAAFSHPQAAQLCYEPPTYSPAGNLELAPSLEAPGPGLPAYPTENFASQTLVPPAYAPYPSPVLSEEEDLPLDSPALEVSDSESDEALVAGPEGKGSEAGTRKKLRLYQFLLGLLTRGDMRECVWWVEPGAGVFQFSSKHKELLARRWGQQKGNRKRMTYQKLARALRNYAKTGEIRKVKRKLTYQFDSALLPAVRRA
Another assay addresses T7, ELK3 (Homo sapiens, UniProt P41970 1-407).
T7 sequence: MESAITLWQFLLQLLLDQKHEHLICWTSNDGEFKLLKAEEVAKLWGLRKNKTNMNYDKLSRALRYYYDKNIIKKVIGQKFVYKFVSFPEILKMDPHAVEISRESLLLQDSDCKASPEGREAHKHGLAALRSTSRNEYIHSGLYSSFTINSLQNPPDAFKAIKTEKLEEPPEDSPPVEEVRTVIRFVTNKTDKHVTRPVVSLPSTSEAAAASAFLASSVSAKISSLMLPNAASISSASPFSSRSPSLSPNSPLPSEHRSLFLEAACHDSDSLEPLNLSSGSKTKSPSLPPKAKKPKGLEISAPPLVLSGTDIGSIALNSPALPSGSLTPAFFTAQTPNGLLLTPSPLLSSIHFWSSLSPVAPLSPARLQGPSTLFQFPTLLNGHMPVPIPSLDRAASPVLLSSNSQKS
A digest of the protocol: as §1

In a further assay the target is T8, SPIC (Homo sapiens, UniProt Q8N5J4 1-248).
T8 sequence: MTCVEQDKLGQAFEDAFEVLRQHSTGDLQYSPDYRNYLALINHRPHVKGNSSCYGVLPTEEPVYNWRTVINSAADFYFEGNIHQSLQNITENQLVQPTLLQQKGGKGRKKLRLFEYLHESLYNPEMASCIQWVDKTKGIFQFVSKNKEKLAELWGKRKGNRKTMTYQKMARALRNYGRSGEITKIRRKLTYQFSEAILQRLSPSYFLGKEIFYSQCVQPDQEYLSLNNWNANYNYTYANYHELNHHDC
The method in brief:
as §1

The next assay concerns the target T9, ELF3 (Homo sapiens, UniProt P78545 1-371).
T9 sequence: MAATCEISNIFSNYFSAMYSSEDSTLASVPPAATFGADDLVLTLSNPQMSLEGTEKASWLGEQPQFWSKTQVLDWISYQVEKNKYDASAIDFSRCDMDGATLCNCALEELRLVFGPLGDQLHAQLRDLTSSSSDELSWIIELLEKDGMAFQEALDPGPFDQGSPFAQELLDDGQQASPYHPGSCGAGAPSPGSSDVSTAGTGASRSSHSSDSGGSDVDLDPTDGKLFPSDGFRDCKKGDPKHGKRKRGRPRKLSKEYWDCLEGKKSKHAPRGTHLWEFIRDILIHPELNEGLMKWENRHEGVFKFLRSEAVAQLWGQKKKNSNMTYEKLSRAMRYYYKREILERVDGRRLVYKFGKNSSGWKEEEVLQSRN
A digest of the protocol: as §1

The target in another assay is ETV1 (Homo sapiens, UniProt P50549 1-477). A digest of the protocol: as §1
Sequence of ETV1 (P50549 whole entry): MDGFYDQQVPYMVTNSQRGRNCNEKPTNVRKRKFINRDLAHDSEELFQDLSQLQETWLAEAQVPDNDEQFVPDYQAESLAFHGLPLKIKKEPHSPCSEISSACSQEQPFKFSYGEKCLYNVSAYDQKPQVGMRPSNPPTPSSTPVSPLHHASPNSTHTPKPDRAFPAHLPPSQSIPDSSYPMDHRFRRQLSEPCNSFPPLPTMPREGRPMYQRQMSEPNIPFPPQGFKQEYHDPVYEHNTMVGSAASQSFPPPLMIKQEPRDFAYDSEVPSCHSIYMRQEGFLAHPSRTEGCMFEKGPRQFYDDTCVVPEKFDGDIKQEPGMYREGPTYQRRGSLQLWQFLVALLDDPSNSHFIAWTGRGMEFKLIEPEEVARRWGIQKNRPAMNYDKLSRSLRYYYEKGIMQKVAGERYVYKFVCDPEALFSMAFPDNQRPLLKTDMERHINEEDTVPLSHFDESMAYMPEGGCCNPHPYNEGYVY
A further assay concerns the target T10, ETV3L (Homo sapiens, UniProt Q6ZN32 1-361).
T10 sequence: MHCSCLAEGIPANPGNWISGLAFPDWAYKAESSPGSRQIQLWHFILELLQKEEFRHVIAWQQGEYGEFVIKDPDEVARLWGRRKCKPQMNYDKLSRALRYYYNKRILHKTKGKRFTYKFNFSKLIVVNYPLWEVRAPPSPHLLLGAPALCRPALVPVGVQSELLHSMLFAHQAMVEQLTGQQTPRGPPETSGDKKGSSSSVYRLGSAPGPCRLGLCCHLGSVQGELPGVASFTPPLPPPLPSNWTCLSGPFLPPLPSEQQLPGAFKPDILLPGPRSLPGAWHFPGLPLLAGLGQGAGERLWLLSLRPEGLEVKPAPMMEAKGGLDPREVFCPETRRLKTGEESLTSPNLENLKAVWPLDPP
A digest of the protocol: as §1

A further assay concerns the target T11, ETS2 (Homo sapiens, UniProt P15036 1-469).
T11 sequence: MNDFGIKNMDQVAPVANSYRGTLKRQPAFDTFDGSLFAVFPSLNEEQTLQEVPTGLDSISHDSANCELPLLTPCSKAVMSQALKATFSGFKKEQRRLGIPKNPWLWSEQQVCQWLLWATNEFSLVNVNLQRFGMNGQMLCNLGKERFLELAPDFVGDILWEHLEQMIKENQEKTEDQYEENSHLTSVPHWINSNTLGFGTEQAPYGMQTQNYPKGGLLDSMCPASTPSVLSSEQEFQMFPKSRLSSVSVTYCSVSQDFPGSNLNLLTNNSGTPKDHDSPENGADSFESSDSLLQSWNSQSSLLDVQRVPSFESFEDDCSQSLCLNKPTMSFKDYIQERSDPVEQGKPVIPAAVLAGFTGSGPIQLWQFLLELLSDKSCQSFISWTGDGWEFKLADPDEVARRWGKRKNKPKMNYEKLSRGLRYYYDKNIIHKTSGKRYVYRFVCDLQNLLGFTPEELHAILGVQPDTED
A digest of the protocol:
as §1

The next assay has as its target T12, SPDEF (Homo sapiens, UniProt O95238 1-335).
T12 sequence: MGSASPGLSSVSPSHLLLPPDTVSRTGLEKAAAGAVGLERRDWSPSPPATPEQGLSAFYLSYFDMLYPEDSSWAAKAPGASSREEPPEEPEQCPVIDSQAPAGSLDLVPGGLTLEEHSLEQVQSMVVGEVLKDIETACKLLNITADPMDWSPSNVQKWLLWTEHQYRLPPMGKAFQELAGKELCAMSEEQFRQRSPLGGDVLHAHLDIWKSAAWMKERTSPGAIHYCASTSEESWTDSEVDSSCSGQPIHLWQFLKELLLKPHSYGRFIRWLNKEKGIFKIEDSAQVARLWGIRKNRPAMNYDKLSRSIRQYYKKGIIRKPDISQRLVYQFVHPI
A digest of the protocol:
as §1

In another assay the target is T13, ETV3 (Homo sapiens, UniProt P41162-2 1-143).
T13 sequence: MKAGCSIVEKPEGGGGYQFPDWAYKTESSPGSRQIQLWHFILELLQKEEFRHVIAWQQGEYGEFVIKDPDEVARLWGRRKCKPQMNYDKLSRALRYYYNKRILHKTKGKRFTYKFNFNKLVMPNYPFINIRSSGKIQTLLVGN
A digest of the protocol: as §1

In a further assay the target is ETV6 (Homo sapiens, UniProt P41212 1-452). A digest of the protocol:
as §1

Sequence of ETV6 (P41212 whole entry): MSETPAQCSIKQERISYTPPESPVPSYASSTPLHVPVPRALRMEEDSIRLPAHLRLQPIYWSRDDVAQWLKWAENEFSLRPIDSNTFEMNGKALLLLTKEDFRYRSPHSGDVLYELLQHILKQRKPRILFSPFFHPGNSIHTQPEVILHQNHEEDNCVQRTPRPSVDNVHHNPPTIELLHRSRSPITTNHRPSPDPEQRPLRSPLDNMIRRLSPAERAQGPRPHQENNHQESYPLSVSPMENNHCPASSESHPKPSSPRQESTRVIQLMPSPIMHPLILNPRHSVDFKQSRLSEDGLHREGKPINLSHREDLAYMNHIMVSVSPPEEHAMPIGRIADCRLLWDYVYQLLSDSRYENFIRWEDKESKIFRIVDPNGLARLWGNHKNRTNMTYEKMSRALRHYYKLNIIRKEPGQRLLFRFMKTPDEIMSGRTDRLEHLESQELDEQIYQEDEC

As for GTTGGT, the binding signal with GABPA is 1.04 fold enrichment (6-mer frequency, TF over GST control); in the assay with ETV5, 1.01 fold enrichment (6-mer frequency, TF over GST control); with ELK4, 1.09 fold enrichment (6-mer frequency, TF over GST control); with ETV7, 1.02 fold enrichment (6-mer frequency, TF over GST control).

As to AGTCCT, the binding signal with ELK1 is 1.06 fold enrichment (6-mer frequency, TF over GST control); with ERG, 1.07 fold enrichment (6-mer frequency, TF over GST control); with EHF it was 1.03 fold enrichment (6-mer frequency, TF over GST control); in the assay with SPIB, 1.13 fold enrichment (6-mer frequency, TF over GST control); with ELK3, 1.01 fold enrichment (6-mer frequency, TF over GST control); with ETV5 it was 1.05 fold enrichment (6-mer frequency, TF over GST control). Moreover, the binding signal was 1.13 fold enrichment (6-mer frequency, TF over GST control) in the assay with SPIC; 1 fold enrichment (6-mer frequency, TF over GST control) in the assay with ELK4; 1.03 fold enrichment (6-mer frequency, TF over GST control) with ELF3; 1 fold enrichment (6-mer frequency, TF over GST control) with ETV1; 1.02 fold enrichment (6-mer frequency, TF over GST control) with ETV3L; 1.06 fold enrichment (6-mer frequency, TF over GST control) in the assay with ETS2. Besides, the binding signal with SPDEF was 1.02 fold enrichment (6-mer frequency, TF over GST control); with ETV7 it was 1.14 fold enrichment (6-mer frequency, TF over GST control); in the assay with ETV3, 1.01 fold enrichment (6-mer frequency, TF over GST control); with ETV6 it was 1.03 fold enrichment (6-mer frequency, TF over GST control).
